ChEMBL document CHEMBL1157539, “Thousands of chemical starting points for antimalarial lead identification” (Nature, 2010)

Each molecule was assayed on Plasmodium falciparum (assay: GSK_TCMDC: Inhibition of Plasmodium falciparum Dd2 in whole red blood cells, using parasite LDH activity as an index of growth. Test compounds present at 2uM).
Type: functional

| SMILES | Inhibition [%] |
| --- | --- |
| CC1(C)CNCc2cc(NC(=O)/C=C/c3ccc(Cl)cc3)ccc21.Cl | 26 |
| Cc1cccc2nc(-c3cccc(-c4ccc(CNCCc5ccncc5)cc4)c3)[nH]c12.O=C(O)C(F)(F)F | 100 |
| CN1CCC[C@H]1COc1ccc(CN2CC[C@H](NC(=O)c3ccc(Cl)c(Cl)c3)C2)cc1Br.O=C(O)C(F)(F)F | 20 |
| Cc1nnsc1C(=O)Nc1cccc(-c2ccc(-c3nc4ccccc4[nH]3)cc2)c1 | 58 |
| Cc1cc2cc(-c3ccc(CN)cc3)ccc2nc1N | 8 |
| O=C(Cc1ccc(NC(=O)c2ccc(O)c(-c3ccc(Cl)c(Cl)c3)c2)cc1)NCCN1CCCCC1 | 63 |
| O=C(NCCCN1CCOCC1)c1ccc(-c2cccc(NC(=O)c3ccc(Cl)c(Cl)c3)c2)cc1 | 68 |
| C#CCCOc1ccc2ccccc2c1CNCCCCCCNCc1c(OCCC#C)ccc2ccccc12 | 65 |
| O=C(C=Cc1ccc(Cl)c(Cl)c1)NCCCCCN1CCC(CCCNS(=O)(=O)c2ccc(F)cc2)CC1 | 20 |
| CCCc1ccc(NC(=O)c2ccc(CN3CCCN(CC4CCCCC4)CC3)cc2)cc1.O=C(O)C(F)(F)F | 41 |
| COC(=O)C(c1ccc(NC(=O)[C@H](CC(C)C)NC(=O)OC(C)(C)C)cc1)c1ccc(NC(=O)[C@H](CC(C)C)NC(=O)OC(C)(C)C)cc1 | 42 |
| O=C(O)C(F)(F)F.c1ccc(CNCc2cccc(-c3ccc(-c4nc5ccccc5[nH]4)s3)c2)cc1 | 63 |
| CCc1cn2c3c(cc(C(=O)N[C@@H](Cc4ccccc4)[C@H](O)CNC(C)(C)c4cccc(OC)c4)cc13)N(C)S(=O)(=O)C2.O=CO | 99 |
| COc1cccc2c1CCN(CCN1CCC(CNC(=O)c3ccc(-c4ccc(C#N)cc4)cc3)CC1)C2 | 98 |
| CCc1cn2c3c(cc(C(=O)N[C@@H](Cc4ccccc4)[C@H](O)CNCCOC)cc13)N(C)S(=O)(=O)CC2.O=CO | 56 |
| C[C@@H](CNc1ccnc(Nc2ccc3[nH]c(=O)[nH]c3c2)n1)c1ccccc1 | 1 |
| C[C@@H]1CN(C(c2cccc(O)c2)c2cccc(C(=O)N(C)c3cccc(F)c3)c2)[C@@H](C)CN1C(c1cccc(O)c1)c1cccc(C(=O)N(C)c2cccc(F)c2)c1.Cl (stereo not given in full) | 85 |
| Cc1cccc2nc(-c3cccc(-c4cccc(C(=O)NCc5nccn5C)c4)c3)[nH]c12 | 50 |
| Cc1ccc2cc(C3NC(=O)c4ccccc4N3)c(Cl)nc2c1 (stereo not given) | 38 |
| Cc1cccc2nc(-c3ccc(-c4cccc(CNCCNC(=O)c5ccnn5C)c4)s3)[nH]c12.O=C(O)C(F)(F)F | 87 |

| SMILES | Inhibition [%] |
| --- | --- |
| CC(C)(Oc1c(C2CCN(CCCCNC(=O)c3ccc(-c4ccc(Cl)cc4)cc3)CC2)ccc2c1CCCC2)C(N)=O | 5 |
| CN1CCC(NCc2ccc(-c3cccc(S(=O)(=O)NCC4CCCO4)c3)cc2)CC1.O=C(O)C(F)(F)F (stereo not given) | 0 |
| COc1ccccc1COc1c(C)nc(N)nc1N.Cl | 1 |
| CSC1=NC(=Nc2c(C)cccc2C)C2(CCCCC2)N1c1ccccc1Cl | 57 |
| COc1cccc2cc(C(=O)N[C@@H](CC(C)C)C(=O)NC3CC[C@@H](C)N(C(=O)Nc4ccncc4)CC3=O)oc12 (stereo not given in full) | 90 |
| Cc1cc2nc(-c3cccc(C(=O)NC4CCN(Cc5ccccc5)CC4)c3)[nH]c2cc1C | 13 |
| Cl.NOCCCCOc1ccc(Cl)cc1 | 0 |
| Cl.N#Cc1cccc(-c2ccc(C(=O)Nc3ccc4c(c3)CCN(C3CCC3)CC4)cn2)c1 | 5 |
| OC(CNCc1ccco1)Cn1c2ccc(Br)cc2c2cc(Br)ccc21 (stereo not given) | 72 |
| CC(C)N(Cc1ccc(-c2ccc(C(F)(F)F)cc2)cc1)C(=O)Cn1c(CCc2cccc(F)c2F)cc(=O)c2ccc(CCCN3CCCCC3)cc21.O=C(O)C(O)C(O)C(=O)O | 82 |
| CC(N)(Cc1ccc(O)cc1)c1nnn[nH]1 (stereo not given) | 2 |
| Cc1cc(=NN=Cc2cccc(F)c2)c2cc(F)ccc2[nH]1 | 99 |
| Nc1cc2c(C3CCN(CC4CCN(C(=O)/C=C/c5ccc(Cl)c(Cl)c5)CC4)CC3)c[nH]c2cn1 | 94 |
| COc1ccc(CN(C)Cc2cc(C(C)C)c(C)cc2O)cc1F | 98 |
| CCOc1cc(O)c(-c2nc(N)ncc2-c2ccc3c(c2)OCCO3)cc1CC | 68 |
| C=C[C@H]1CN2CC[C@H]1C[C@@H]2[C@@H](O)c1ccnc2ccc(OC)cc12 [QUINIDINE] | 95 |
| CCc1cc(-c2onc(C(F)(F)F)c2-c2ccccc2)c(O)cc1OC | 73 |
| O=C(Nc1ccc2c(c1)CCC2)N[C@H]1CCN(CCCCCNC(=O)C2CC2c2ccc(Cl)c(Cl)c2)C1 (stereo not given in full) | 0 |
| CCOc1cc(C)ccc1N1CCN(CCCCNC(=O)c2ccc(NC(=O)c3ccc(Cl)cc3)cc2)CC1.Cl | 46 |
| COc1cc(-c2nc(-c3ccccc3)c(-c3ccccc3)[nH]2)cc(OC)c1O | 90 |
